Pf Dd2 inh: blocks in vitro growth of P. falciparum Dd2 | P. falciparum Dd2 growth, SYBR Green, 72 h | Potency, µM (doses to about 28.9 µM), for inactives: top-dose activity, negative = inhibition, usual class: inhibitors | hit rate 4.3% among 120,000; active = well fitted inhibition curve with a large enough effect;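 also: plate controls were DMSO vehicle for no effect and reference drug for full effect; nearly all actives have a fitted effect of over 65% in size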
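Infected erythrocytes (Dd2, 0.3% parasitemia, 2.5% hematocrit final) are added to compound in RPMI-1640/Albumax II medium, grown 72 h at 37C in low oxygen, then lysed with saponin/Triton-X containing SYBR Green and read by fluorescence.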
Starred values were filed as active, the others as inactive; i = inactive; [ ] = dose if it differs, or a comment. Shown is part of a subset that was picked to be rich in hits. Potency is read from the fitted curve at half-maximal effect.

SMILES	Pf Dd2 inh
CCOc1cccc(CN2C[C@@H](NC(=O)COC)C[C@H]2CO)c1	-18.7%
CNC(=O)[C@@H]1CN(S(=O)(=O)c2ccc(F)cc2F)C[C@H]1COC	9.1%
COc1ccc(S(=O)(=O)N(CCc2ccccc2)CC(=O)NCc2ccccc2)cc1	i
O=C(O)c1cnc(-c2cc(NCc3ccccn3)nc3[nH]ccc23)c(Cl)c1	-3.3%
COc1cc2c(C(=O)N3CCN(c4ccc(F)cc4)CC3)cn(CC(C)C)c(=O)c2cc1OC	10µM*
COc1ccc(NC(=O)Cn2cccc2-c2nc(-c3ccc(F)cc3)no2)cc1	2.51µM*
COC1CCN(S(=O)(=O)N2CCCC(C)(c3ccccc3)C2)CC1 (stereo not drawn)	3.7%
CCC(=O)Nc1ccc(-c2nnc3n2CCCC3)cc1	21.0%
Cc1cc(CN2C[C@@H](CO)[C@H](c3nc(C)no3)C2)n(C)n1	-19.5%
CC(C)(C)OC(=O)N1CCC(c2c(C(=O)N3CCN(c4ccccc4F)CC3)cnn2C(C)(C)C)CC1	10µM*
CC1(C)C(=O)N(Cc2ccccc2)[C@H]2CN(c3ccnc(N4CCOCC4)c3)C[C@@H]2[S+]1(=O)[O-]	i
Cc1cc(C(=O)NC2CCCC2)c2c(C3CCCNC3)noc2n1 (stereo not drawn)	-1.6%
COCCN1CC(CNC(=O)c2cc(Cl)c(C)c(Cl)c2)CC1=O (stereo not drawn)	-12.1%
Cc1ccc(CSc2nnc3[nH]c(=O)cc(C)n23)cc1	i
COc1cccc(C(=O)N2CCC3(CC2)N=C(c2cccc(Br)c2)NO3)c1	-23.0%
Cc1ccc(CN2CC[C@H](CNC(=O)C3CC3)[C@H](N(C)C)C2)s1	i
COc1ccc(C2c3c(oc4ccc(C)cc4c3=O)C(=O)N2CCCN2CCOCC2)cc1OC (stereo not drawn)	-7.3%
CCOC(=O)c1ccccc1Nc1cc(C)nc2nc(-c3ccco3)nn12	10µM*
O=C(c1cc(=O)[nH]c(=O)[nH]1)N1CCC2(CC1)OCCCC2O (stereo not drawn)	-16.7%
O=C1Nc2ccccc2CC12CCN2Cc1cccc2ccccc12 (stereo not drawn)	-2.1%[44.1 µM]
Fc1ccc(Nc2c3c(nc4ccccc24)CCC3)cc1	-11.2%
NCC(=O)N1Cc2ccccc2CC2(CCCN(CC3CCCC3)C2)C1 (stereo not drawn)	7.94µM*
COc1ccccc1CNC(=O)C1CCCN(S(=O)(=O)c2ccc3c(c2)CCCN3C(C)=O)C1 (stereo not drawn)	-29.7%
Cc1ccc(CNc2ncnc3c2cnn3-c2ccc(C)cc2C)cc1	16.8%
CSc1ccc(-c2nc(CN3CCOC(CCO)C3)c(C)o2)cc1 (stereo not drawn)	-10.0%
SMILES	Pf Dd2 inh
CCc1cccc2c(C(CC(=O)N3CCc4ccccc4C3)c3cccc4c3OCO4)c[nH]c12 (stereo not drawn)	8.91µM*
CC(=O)N1CCC(NC[C@@H]2C=C(C)[C@H](Cc3nc4ccc(F)cc4[nH]3)C[C@H]2C(C)C)CC1	11.2µM*
CC(C)CCN1CCC2(C1)C(=NC1CCCCC1)NC(=O)N2c1cccnc1 (stereo not drawn)	77.4%
COc1ccc(OCc2ccc(-c3nc(C#N)c(NC(C)c4ccccc4)o3)o2)cc1 (stereo not drawn)	-8.6%
Cc1ccccc1Nc1c(-c2ccsc2)nc2c(C)cccn12	i
CC1CCN(c2csc3ccc(F)cc3c2=O)CC1	1.3%
CCNC(=O)N1Cc2[nH]cnc2C[C@H]1c1nc(-c2ccc(F)c(Cl)c2)no1	i
COCCNc1ncc(-c2cccc(O)c2)c2c1OCC2	i
CCn1nccc1C(=O)N1CCCC(c2nc(-c3ccccc3)no2)CCNC(=O)CC1 (stereo not drawn)	i
CC(C)CC(=O)Nc1ccnn1C1CCN(C(=O)c2scc3c2CCCC3)CC1	-27.4%
COc1ccc(S(=O)(=O)c2cn(C)c3ccc(C)cc3c2=O)cc1	21.3%
CNC(=O)[C@@H]1CN(C(=O)c2nccc3ccccc23)C[C@H]1c1nc(COC)no1	0.0%
COC(=O)[C@@H]1Cc2c([nH]c3ccccc23)[C@H]2C[C@@H](NCCN(C)C)C[C@@H](c3cccc(Cl)c3)N21	2.82µM*
C[S+](=O)([O-])N1CCc2nc(-c3ccccc3)nc(-c3ccc(Cl)cc3)c2C1	-29.8%
O=C(Nc1ccccc1)N1CC(Oc2ccc(-c3noc(-c4ccncc4)n3)cc2)C1	-17.9%
Cc1cc2cccc(C(=O)N3CCC(Cn4cc(CO)nn4)CC3)c2o1	-23.4%
Cc1ccc(/C=C/c2onc(C)c2S(=O)(=O)N2CCC(C(=O)N3CCN(c4cc(C)ccc4C)CC3)CC2)cc1	8.91µM*
Brc1ccc(Nc2c3c(nc4nncn24)CCC3)cc1	3.98µM*
COc1ccc(-n2nc3ccc(NC(=O)c4cccc(OCCC(C)C)c4)cc3n2)cc1	i
